Experiment [1] has as its target Tyrosine-protein kinase CSK (Homo sapiens) (UniProt P41240). The note with it: at 1 µM.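 Also: each value is an averaged inhibition reading.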
The target in experiment [2] is T1, Discoidin domain-containing receptor 2 (Homo sapiens) (UniProt Q16832).
T1 sequence (whole entry): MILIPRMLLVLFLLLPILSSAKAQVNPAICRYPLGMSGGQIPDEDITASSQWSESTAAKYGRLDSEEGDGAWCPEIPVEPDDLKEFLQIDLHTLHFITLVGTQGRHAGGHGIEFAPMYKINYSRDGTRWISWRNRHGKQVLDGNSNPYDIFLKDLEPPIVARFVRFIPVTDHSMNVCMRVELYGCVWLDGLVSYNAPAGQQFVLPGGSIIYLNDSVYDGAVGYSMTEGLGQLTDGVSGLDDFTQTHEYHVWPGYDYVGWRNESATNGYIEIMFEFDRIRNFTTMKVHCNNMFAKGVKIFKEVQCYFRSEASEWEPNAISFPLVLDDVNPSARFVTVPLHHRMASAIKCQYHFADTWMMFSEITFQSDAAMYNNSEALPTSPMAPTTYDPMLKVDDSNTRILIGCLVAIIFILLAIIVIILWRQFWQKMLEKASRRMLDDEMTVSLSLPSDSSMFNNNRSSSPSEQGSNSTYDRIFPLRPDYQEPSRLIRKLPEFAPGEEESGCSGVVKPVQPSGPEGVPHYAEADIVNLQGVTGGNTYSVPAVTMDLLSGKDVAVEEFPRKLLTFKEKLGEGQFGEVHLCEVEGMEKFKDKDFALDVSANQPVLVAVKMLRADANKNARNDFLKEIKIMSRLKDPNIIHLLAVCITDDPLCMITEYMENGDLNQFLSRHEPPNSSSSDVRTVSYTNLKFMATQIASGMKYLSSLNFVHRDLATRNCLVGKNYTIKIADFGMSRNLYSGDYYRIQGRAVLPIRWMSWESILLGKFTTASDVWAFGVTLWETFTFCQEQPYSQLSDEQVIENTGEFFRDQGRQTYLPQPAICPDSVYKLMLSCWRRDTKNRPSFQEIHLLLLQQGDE
Particulars: at 0.1 µM.

For experiment [3], the target named is T1, Discoidin domain-containing receptor 2 (Homo sapiens). The note with it: at 1 µM.
The target of experiment [4] is Epidermal growth factor receptor (Homo sapiens) (UniProt P00533). Particulars: at 0.1 µM.
Experiment [5] shares this target. Particulars: at 1 µM.
Experiment [6] concerns Epidermal growth factor receptor (Homo sapiens), P00533 [L858R]. The note with it: at 0.1 µM.
For experiment [7] the test system is unchanged. The note with it: at 1 µM.
Experiment [8] has as its system Epidermal growth factor receptor (Homo sapiens), P00533 [L861Q]. Particulars: at 0.1 µM.
For experiment [9] the test system is unchanged. The note with it: at 1 µM.
Experiment [10] deals with Epidermal growth factor receptor (Homo sapiens), P00533 [T790M]. Particulars: at 0.1 µM.
Experiment [11] shares this test system. Particulars: at 1 µM.
In experiment [12] the test system is Epidermal growth factor receptor (Homo sapiens), P00533 [L858R,T790M]. Particulars: at 0.1 µM.
For experiment [13] the test system is unchanged. Particulars: at 1 µM.
Experiment [14] addresses Ephrin type-A receptor 2 (Homo sapiens) (UniProt P29317). Particulars: at 0.1 µM.
Experiment [15] has the same target. Particulars: at 1 µM.
Experiment [16] has as its target T2, Ephrin type-A receptor 3 (Homo sapiens) (UniProt P29320).
T2 sequence (whole entry): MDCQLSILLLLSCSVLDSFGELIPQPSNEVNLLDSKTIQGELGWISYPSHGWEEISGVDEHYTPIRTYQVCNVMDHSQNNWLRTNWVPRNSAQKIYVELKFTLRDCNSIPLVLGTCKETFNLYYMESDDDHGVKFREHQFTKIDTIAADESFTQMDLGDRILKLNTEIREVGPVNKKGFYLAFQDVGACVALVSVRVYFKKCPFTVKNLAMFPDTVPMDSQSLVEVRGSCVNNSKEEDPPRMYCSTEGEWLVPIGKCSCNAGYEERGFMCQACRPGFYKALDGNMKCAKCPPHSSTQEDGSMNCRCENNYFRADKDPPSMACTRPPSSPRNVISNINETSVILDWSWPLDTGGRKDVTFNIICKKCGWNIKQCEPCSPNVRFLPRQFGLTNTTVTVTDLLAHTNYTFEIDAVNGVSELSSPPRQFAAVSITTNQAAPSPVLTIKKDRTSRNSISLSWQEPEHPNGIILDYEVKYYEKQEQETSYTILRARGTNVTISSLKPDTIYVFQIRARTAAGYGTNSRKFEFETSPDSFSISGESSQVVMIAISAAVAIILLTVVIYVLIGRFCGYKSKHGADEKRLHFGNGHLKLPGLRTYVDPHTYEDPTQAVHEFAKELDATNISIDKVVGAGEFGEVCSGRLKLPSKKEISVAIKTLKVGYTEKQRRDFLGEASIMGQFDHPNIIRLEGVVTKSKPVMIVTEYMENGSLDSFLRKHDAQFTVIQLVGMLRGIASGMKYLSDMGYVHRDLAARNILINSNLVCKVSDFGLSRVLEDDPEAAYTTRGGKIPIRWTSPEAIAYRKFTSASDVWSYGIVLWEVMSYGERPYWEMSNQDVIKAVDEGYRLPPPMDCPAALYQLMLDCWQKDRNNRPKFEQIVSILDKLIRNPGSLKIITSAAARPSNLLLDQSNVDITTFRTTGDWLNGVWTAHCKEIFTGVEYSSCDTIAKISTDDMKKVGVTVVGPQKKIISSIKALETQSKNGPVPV
The note with it: at 0.1 µM.

In experiment [17] the target is T2, Ephrin type-A receptor 3 (Homo sapiens). Particulars: at 1 µM.
In experiment [18] the target is Ephrin type-A receptor 4 (Homo sapiens) (UniProt P54764). Particulars: at 0.1 µM.
Experiment [19] has the same target. Particulars: at 1 µM.
In experiment [20] the target is T3, Ephrin type-B receptor 2 (Homo sapiens) (UniProt P29323).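 Also: reported as mean inhibition of EPHB2, from the GSK PKIS dataset.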
T3 sequence (whole entry): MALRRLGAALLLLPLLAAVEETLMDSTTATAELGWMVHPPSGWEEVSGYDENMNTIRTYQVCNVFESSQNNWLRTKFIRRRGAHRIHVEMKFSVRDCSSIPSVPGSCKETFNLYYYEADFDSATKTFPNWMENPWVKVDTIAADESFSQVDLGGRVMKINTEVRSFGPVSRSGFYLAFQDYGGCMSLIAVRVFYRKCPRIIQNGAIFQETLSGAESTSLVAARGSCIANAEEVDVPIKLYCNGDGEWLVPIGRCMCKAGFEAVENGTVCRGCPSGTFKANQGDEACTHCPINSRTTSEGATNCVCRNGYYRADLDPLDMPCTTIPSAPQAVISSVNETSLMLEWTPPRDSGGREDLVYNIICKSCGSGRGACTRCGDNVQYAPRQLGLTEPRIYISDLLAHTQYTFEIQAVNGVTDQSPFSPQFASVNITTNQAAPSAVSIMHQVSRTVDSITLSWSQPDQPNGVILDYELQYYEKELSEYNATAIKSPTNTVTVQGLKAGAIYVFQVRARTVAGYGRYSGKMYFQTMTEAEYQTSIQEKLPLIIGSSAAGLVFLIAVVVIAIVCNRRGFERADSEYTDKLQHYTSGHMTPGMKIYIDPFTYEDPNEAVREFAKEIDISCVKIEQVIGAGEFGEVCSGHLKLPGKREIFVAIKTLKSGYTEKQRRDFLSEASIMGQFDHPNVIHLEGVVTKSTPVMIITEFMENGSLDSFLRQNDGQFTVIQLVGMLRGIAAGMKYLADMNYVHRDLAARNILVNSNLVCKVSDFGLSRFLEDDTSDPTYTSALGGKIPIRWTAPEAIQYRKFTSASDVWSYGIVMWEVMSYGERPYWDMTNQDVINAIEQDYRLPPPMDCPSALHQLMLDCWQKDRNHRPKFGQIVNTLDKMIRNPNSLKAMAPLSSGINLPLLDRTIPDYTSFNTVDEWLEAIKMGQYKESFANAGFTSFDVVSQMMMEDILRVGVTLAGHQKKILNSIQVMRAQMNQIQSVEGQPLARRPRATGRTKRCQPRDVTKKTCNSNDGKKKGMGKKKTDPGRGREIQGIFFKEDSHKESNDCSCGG
Particulars: at 0.1 µM.

Chain of Epidermal growth factor receptor (Homo sapiens), P00533 [T790M] (P00533 whole entry T790M): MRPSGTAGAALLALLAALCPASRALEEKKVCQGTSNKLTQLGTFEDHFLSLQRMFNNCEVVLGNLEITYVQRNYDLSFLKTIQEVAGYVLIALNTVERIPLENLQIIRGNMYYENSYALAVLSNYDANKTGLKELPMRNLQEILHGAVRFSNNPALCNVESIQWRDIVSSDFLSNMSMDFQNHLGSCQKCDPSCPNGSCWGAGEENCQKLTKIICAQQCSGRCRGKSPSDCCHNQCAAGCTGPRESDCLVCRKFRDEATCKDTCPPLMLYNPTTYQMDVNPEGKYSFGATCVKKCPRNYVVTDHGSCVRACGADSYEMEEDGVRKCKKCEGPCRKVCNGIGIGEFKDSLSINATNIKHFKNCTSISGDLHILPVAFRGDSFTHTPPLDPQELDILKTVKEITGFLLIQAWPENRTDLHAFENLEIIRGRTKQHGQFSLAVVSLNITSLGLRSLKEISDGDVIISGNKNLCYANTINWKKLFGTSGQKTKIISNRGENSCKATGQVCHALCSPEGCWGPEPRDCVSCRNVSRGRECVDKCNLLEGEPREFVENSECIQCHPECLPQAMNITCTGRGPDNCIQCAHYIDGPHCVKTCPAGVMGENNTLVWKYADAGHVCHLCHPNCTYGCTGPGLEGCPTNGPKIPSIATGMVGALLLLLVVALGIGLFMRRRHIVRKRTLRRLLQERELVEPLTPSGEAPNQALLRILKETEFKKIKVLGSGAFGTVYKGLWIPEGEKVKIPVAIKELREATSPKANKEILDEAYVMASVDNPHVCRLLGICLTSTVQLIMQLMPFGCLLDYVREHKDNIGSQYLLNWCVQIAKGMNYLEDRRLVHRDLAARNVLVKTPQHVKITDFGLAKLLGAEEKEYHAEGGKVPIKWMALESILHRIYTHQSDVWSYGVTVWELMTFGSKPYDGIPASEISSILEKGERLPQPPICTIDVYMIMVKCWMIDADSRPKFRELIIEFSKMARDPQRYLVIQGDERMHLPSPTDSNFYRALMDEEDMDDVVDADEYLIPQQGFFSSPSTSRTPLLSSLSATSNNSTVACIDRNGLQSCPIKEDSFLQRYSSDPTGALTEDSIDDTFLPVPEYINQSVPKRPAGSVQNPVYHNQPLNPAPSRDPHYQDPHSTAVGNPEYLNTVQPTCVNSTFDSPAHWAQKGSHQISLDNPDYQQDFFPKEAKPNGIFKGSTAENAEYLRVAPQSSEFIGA
Chain of Epidermal growth factor receptor (Homo sapiens), P00533 [L858R,T790M] (P00533 whole entry T790M/L858R, looked up): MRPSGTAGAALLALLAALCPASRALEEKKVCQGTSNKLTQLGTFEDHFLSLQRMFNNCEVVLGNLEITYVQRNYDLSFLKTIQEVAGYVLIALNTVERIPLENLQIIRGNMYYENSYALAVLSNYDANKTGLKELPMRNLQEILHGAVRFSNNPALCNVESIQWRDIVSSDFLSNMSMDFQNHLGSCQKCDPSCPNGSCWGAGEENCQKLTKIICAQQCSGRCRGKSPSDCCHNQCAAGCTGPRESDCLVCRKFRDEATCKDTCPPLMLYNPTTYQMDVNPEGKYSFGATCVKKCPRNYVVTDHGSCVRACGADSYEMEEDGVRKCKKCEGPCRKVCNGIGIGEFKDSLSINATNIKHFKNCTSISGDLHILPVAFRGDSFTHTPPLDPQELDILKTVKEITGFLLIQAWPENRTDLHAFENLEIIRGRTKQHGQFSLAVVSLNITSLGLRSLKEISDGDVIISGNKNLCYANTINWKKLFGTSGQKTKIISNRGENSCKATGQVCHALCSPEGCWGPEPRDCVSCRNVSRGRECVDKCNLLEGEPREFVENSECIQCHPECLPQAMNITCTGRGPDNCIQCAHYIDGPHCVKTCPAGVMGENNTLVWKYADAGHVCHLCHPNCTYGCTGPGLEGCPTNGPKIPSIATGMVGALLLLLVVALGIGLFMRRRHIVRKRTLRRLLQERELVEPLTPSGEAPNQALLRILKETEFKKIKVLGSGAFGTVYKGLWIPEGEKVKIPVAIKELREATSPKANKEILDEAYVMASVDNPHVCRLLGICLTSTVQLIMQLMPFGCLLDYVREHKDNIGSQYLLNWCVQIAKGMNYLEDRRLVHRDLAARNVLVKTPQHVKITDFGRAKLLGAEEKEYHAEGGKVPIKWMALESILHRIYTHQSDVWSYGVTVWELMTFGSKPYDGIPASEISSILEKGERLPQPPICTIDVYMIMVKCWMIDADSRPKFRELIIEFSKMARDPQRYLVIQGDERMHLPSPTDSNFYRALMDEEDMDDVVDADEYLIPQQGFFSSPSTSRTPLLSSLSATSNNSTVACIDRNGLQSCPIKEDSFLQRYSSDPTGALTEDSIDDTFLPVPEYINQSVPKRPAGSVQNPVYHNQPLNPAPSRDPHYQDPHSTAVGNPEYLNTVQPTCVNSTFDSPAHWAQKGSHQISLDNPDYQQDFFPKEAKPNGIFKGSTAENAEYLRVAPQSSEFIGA
Chain of Ephrin type-A receptor 2 (Homo sapiens) (P29317 whole entry): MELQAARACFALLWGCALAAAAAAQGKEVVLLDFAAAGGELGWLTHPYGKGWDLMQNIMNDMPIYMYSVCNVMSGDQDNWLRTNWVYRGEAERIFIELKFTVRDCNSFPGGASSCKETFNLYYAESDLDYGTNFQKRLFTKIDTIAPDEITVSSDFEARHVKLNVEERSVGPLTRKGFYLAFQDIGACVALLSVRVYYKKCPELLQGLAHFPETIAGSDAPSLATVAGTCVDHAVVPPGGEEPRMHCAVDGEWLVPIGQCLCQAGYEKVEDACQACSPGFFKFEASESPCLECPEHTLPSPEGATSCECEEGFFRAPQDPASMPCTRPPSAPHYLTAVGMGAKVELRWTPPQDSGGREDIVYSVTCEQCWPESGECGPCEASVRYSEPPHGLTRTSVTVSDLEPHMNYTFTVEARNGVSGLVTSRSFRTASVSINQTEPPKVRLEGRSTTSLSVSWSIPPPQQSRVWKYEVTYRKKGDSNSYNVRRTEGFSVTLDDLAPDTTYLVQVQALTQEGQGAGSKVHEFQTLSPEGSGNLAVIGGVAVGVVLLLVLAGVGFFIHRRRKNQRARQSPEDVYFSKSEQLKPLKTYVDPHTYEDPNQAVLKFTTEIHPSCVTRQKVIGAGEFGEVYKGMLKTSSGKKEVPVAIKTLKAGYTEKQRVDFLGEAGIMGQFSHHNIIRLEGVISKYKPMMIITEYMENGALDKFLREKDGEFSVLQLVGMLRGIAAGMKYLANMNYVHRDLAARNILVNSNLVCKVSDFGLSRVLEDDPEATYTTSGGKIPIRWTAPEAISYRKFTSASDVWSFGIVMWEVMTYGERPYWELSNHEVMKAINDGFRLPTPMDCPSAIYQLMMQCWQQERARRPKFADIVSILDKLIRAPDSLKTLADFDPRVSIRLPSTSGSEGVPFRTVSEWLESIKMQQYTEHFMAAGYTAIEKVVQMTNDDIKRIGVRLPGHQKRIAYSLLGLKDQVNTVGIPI
Chain of Epidermal growth factor receptor (Homo sapiens), P00533 [L858R] (P00533 whole entry L858R): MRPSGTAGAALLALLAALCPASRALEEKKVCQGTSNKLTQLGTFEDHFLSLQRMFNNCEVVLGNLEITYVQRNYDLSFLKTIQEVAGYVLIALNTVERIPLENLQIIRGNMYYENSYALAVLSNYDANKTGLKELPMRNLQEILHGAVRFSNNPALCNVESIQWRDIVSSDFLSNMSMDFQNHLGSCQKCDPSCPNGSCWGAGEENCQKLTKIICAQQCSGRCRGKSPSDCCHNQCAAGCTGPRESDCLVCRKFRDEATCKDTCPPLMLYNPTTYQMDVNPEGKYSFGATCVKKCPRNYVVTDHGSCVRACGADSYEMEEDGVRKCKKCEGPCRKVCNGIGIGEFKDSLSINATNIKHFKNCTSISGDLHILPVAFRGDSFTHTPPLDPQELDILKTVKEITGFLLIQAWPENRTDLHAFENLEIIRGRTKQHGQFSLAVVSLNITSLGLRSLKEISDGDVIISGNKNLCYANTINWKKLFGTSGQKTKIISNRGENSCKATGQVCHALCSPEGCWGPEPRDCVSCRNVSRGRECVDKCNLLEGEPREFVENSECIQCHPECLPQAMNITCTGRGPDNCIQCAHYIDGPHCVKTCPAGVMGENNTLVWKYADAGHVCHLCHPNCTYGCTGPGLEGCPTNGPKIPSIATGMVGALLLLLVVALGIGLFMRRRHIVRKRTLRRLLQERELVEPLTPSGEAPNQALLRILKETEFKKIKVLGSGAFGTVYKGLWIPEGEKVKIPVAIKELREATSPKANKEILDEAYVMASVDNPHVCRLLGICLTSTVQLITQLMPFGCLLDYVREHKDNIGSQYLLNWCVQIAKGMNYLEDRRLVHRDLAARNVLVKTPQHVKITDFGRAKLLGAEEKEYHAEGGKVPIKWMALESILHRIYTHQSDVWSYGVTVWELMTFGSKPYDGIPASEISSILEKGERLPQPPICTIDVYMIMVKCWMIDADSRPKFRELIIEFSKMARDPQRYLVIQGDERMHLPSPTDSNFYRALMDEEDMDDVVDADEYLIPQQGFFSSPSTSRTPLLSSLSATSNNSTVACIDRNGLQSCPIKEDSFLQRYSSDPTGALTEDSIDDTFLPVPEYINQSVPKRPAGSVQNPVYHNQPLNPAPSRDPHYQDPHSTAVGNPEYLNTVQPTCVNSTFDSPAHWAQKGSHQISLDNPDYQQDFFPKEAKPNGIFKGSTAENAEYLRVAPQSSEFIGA
Chain of Tyrosine-protein kinase CSK (Homo sapiens) (P41240 2-450 limits assumed): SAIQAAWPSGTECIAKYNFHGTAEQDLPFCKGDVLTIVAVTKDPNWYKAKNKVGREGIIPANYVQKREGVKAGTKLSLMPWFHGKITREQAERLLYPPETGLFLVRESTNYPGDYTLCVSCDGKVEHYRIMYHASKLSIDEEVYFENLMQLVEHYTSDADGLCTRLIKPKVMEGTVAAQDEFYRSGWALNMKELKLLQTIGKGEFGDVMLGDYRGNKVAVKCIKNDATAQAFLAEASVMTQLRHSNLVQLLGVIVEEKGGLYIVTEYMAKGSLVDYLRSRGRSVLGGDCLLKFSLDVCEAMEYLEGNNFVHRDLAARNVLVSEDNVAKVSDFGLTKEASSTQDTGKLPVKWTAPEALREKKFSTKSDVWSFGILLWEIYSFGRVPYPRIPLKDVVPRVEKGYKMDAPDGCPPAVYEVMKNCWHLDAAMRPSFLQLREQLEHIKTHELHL

`COc1cc(C=NNc2ncnc3c2cnn3-c2ccccc2)ccc1O`: the inhibition in [1] came to 5.56%; in [2], 5.59%; in experiment [3] it was 13.6%; in experiment [4] it was 6.29%; in experiment [5] it was 36.2%; in [6], 27.3%. In addition, the inhibition in [7] was determined as 79.6%; in experiment [8], 6.66%; in experiment [9] it was 38.2%; in [10], 0.71%; in experiment [11], 2.02%; in experiment [12], 3.12%. The inhibition in [13] came out at 13.3%; in experiment [14], 3.61%; in [15] it was 11.4%; in experiment [16], 4.47%; in [17], 8.46%; in experiment [18] it was 10.2%. In addition, the inhibition is 17.1% in experiment [19] and 9.57% in experiment [20].
Consider `[O-][S+]1CCN(Cc2ccc(-c3ccc4ncnc(Nc5ccc(OCc6ccccc6)c(F)c5)c4c3)o2)CC1`, for which the inhibition in experiment [1] was -3.52%; in experiment [2], 0.34%; in experiment [3] it was 0.62%; in experiment [4], 84.1%; in experiment [5], 90.7%; in experiment [6], 42.6%. Moreover, the inhibition in [7] came out at 84.9%; in experiment [8], 39.7%; in experiment [9] it was 68.6%; in experiment [10] it was 4.05%; in experiment [11] it was 10.7%; in experiment [12] it was 3.03%. For the same compound, the inhibition in experiment [13] is 0.99%; in experiment [14], 0.8%; in experiment [15], -0.21%; in experiment [16], 4.64%; in experiment [17], 4.32%; in experiment [18] it was 4.58%. The inhibition was -1.51% in [19] and 4.14% in experiment [20].
`CCn1c(-c2nonc2N)nc2c(C#CC(C)(C)O)nc(CN3CCCC3)cc21`: the inhibition in [1] is -4.12%; in experiment [2], 1.3%; in experiment [3], 5.64%; in experiment [4], 1.34%; in [5], 1.12%; in [6], -0.22%. Moreover, the inhibition in experiment [7] is -1.48%; in [8], -1.77%; in experiment [9], -4.01%; in experiment [10], -2.21%; in experiment [11], -1.46%; in experiment [12], -1.08%. The inhibition in [13] was 0.28%; in experiment [14], -1.52%; in [15], -2.75%; in [16], -2.69%; in experiment [17], 1.11%; in [18], -7.89%. The inhibition was -5.06% in experiment [19] and -4.91% in experiment [20].
With `CN1CCC(C(=O)Nc2n[nH]c3nnc(-c4ccccc4)cc23)CC1`, the inhibition came to 6.5% in [1]; 0.55% in experiment [2]; 1% in [3]; 10.2% in [4]; 7.57% in experiment [5]; 1.7% in [6]. The inhibition was 3.79% in [7]; 2.96% in experiment [8]; 6.37% in experiment [9]; 1.89% in [10]; 4.1% in experiment [11]; -2.57% in experiment [12]. For the same compound, the inhibition in experiment [13] came to 4.67%; in experiment [14], 1.84%; in experiment [15] it was 2.09%; in [16], 4.03%; in experiment [17] it was 2.66%; in [18], 8.03%. Further, the inhibition is 8.45% in experiment [19] and 4.92% in experiment [20].
As for `COc1cc2ncn(-c3cc(O[C@@H](C)c4ccccc4Cl)c(C(N)=O)s3)c2cc1OC`, the inhibition in [1] was 5.68%; in experiment [2], 1.33%; in experiment [3], 1.58%; in [4], 0.08%; in experiment [5], 7.32%; in experiment [6], 5.96%. Further, the inhibition in [7] was 26.9%; in [8], 3.26%; in experiment [9], 7.73%; in experiment [10], 1.35%; in [11], 2.06%; in experiment [12] it was 1.8%. Also, the inhibition was determined as 5.2% in [13]; 1.55% in experiment [14]; 1.17% in experiment [15]; 1.7% in experiment [16]; 6.21% in [17]; 6.22% in [18]. The inhibition in experiment [19] was determined as 14.2%; in experiment [20], 7.76%.

One may read the inhibition as the relative decrease from the control value, in per cent.

For the origin of these results see ChEMBL document CHEMBL1961873, “Compounds: GSK PKIS; Assays: Nanosyn kinase panel” (2012).
